Screens deposited in PubChem by several laboratories.
Only some compounds are listed: those with a hit (about 4.2% of all), similar ones and a draw of the others.
GDH-TPI counter – inhibits GDH-TPI coupling enzymes, artifact for Mtb FBA screen; GDH-TPI coupled enzyme counterscreen, NADH absorbance; inhibition, % at 4.8 µM; 360,000 compounds, 1.2% hits; AID 588335;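 note: 0% = DMSO wells and 100% = wells lacking the enzyme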
CCHF vOTU inh – CCHFV vOTU protease inhibition. Pep-AMC fluorescence. inhibition, % at 11.5 µM. 370,000 compounds, 0.55% hits. AID 651958; note: 0% = vehicle wells with enzyme and 100% = no enzyme wells
RecA splice inh – blocks M. tuberculosis RecA intein splicing; cell-free RecA intein splicing, fluorescence; inhibition, % (test concentration not listed); 290,000 compounds, 0.75% hits; AID 2221; in the data active = inhibition above about 30%;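 note: 0% = vehicle wells and 100% = reference inhibitor control wells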
FBA Mtb inh – inhibits M. tuberculosis FBA enzyme. inhibition, % at 1 µM. P9WQA3. 360,000 compounds, 2.3% hits. purified M. tuberculosis FBA, fluorescence read-out; in the data active = inhibition above about 27%;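 note: 0% = vehicle and 100% = reference inhibitor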
Target sequence (P9WQA3 whole entry, looked up): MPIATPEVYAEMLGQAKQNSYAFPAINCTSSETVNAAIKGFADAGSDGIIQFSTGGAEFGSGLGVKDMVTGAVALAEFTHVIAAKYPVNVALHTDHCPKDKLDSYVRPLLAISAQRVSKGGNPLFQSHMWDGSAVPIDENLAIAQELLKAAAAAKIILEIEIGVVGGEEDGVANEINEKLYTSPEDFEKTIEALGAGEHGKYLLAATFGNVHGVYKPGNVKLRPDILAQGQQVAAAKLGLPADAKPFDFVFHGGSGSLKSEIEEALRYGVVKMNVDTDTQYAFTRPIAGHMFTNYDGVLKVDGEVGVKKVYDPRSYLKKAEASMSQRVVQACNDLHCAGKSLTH
Numbers without * were called inactive. Cut-off read from the data, not from the text of the source, unless noted: active = inhibition above about 30%; inactive = the rest.

For COc1ccc(/C=C/C(=O)Nc2ccc(C)c(S(=O)(=O)N3CCOCC3)c2)cc1 the results were GDH-TPI counter 33*, CCHF vOTU inh 15 and FBA Mtb inh 2.
CC1=CC2=NC(=O)CC(C)(C(=O)N(CC(=O)NC(C)C)C3CCCC3)N2C=C1 (centres undefined) was read as RecA splice inh -2.
For O=C(NCc1ccccn1)c1ccc(=O)oc1 the results were GDH-TPI counter 38*, CCHF vOTU inh -4, RecA splice inh -1 and FBA Mtb inh 8.
Screening Cc1ccc(NC(=O)CN2C(=O)S/C(=C/c3ccncc3)C2=O)cc1 returned GDH-TPI counter 8, CCHF vOTU inh 18 and FBA Mtb inh 4.
Cc1cc(C(=O)N2CCC2(C)C(=O)Nc2cc(C(C)(C)C)nn2C)nn1C (centres undefined) was read as GDH-TPI counter -1, CCHF vOTU inh 7 and FBA Mtb inh -1.
Cc1noc(C)c1-c1ccc(C(=O)NCCN2CCOCC2)c2occc12 was read as GDH-TPI counter -8, CCHF vOTU inh -7 and FBA Mtb inh 2.
CC(C)(NO)/C(=N\O)c1ccccc1 was read as GDH-TPI counter -6, CCHF vOTU inh 14, RecA splice inh -3 and FBA Mtb inh 54*.
`CN(C)CCNC(=O)c1cccc2ccc(-c3ccc(-c4ccccc4)cc3)nc12` gave GDH-TPI counter 10, CCHF vOTU inh -94 and FBA Mtb inh 58*.
`COc1cc2nc(N3CCN(C(=O)C4CCCO4)CC3)nc(N)c2cc1OC` (centres undefined) gave GDH-TPI counter 13, CCHF vOTU inh -87, RecA splice inh -2 and FBA Mtb inh 112*.
Screening O=c1c(-c2ccc([N+](=O)[O-])cc2)coc2c(O)c(O)ccc12 returned GDH-TPI counter 17, CCHF vOTU inh 8, RecA splice inh -2 and FBA Mtb inh -2.
Screening N#C/C(=C\c1ccc[nH]1)C(=O)NC1CC1 returned GDH-TPI counter 32*, CCHF vOTU inh 10, RecA splice inh -1 and FBA Mtb inh -4.
For Cc1ccc(C)c(NC(=O)/C(C#N)=C/c2ccc[nH]2)c1 the results were GDH-TPI counter 31*, CCHF vOTU inh 1, RecA splice inh 0 and FBA Mtb inh -3.
Cc1cc2c(cc1S(=O)(=O)CCC(=O)NC1CCCCC1C)OCC(=O)N2 (centres undefined) was read as GDH-TPI counter 6, CCHF vOTU inh 1, RecA splice inh -1 and FBA Mtb inh 8.
`Cc1cn([C@H]2C[C@H](O)[C@@H](/C=C/C(=O)NCc3ccc(N(C)C)cc3)O2)c(=O)[nH]c1=O` gave CCHF vOTU inh 2 and FBA Mtb inh 0.
`N#Cc1c(N)n(C2CCCCC2)c2nc3ccccc3nc12` gave GDH-TPI counter 14, CCHF vOTU inh -44, RecA splice inh -88 and FBA Mtb inh 117*.
`CC(c1nccs1)N(C)c1nc2nonc2nc1NC1CC1` (centres undefined) gave GDH-TPI counter 33*, CCHF vOTU inh -12, RecA splice inh -1 and FBA Mtb inh -2.
Screening COc1ccc2nc(SCC(=O)NN)cc(C)c2c1 returned GDH-TPI counter 2, CCHF vOTU inh 0, RecA splice inh 42* and FBA Mtb inh 0.
ONC(=Nc1cccc(C(F)(F)F)c1)c1cccnc1 was read as GDH-TPI counter 10, CCHF vOTU inh 17 and FBA Mtb inh 2.
For N/C(=N\N=C\c1ccco1)SC1CC(=O)N(c2ccc(C(=O)O)cc2)C1=O (centres undefined) the results were GDH-TPI counter 45*, CCHF vOTU inh 14, RecA splice inh 0 and FBA Mtb inh -7.
`COCc1[nH]nc2c1C(c1ccnc3ccccc13)C(C#N)=C(N)O2` (centres undefined) gave GDH-TPI counter 17, CCHF vOTU inh 2, RecA splice inh 7 and FBA Mtb inh -3.
`O=C(Nc1cc(S(=O)(=O)N2CCOCC2)ccc1Cl)c1ccncc1` gave GDH-TPI counter 2, CCHF vOTU inh 13 and FBA Mtb inh -1.
`O=c1[nH]cccc1-c1nc2ccccc2n1Cc1cccc(F)c1` gave GDH-TPI counter 8, CCHF vOTU inh -92, RecA splice inh -1 and FBA Mtb inh 162*.
Cc1ccc(NC(=O)CN(C)C(=O)c2cc(-c3ccco3)nc3ccccc23)cc1 was read as GDH-TPI counter 11, CCHF vOTU inh -23, RecA splice inh 1 and FBA Mtb inh 19.
For CCn1c(SCC(=O)N2CCCCC2C)nc2c1c(=O)n(C)c(=O)n2C (centres undefined) the results were GDH-TPI counter -7, CCHF vOTU inh 6, RecA splice inh 2 and FBA Mtb inh 2.
Screening CCN(C[C@H]1N[C@@](C)(C(=O)OC)[C@H]2C(=O)N(C)C(=O)[C@@H]12)C(=O)c1ccc(C(C)(C)C)cc1 returned GDH-TPI counter -11, CCHF vOTU inh 8 and FBA Mtb inh 2.
COc1cccc(-c2nc(-c3ccc4c(c3)NC(=O)CO4)cs2)c1 was read as GDH-TPI counter -5, CCHF vOTU inh -8, RecA splice inh 6 and FBA Mtb inh 0.
For O=C(CCl)Nc1ncc(S(=O)(=O)c2ccc([N+](=O)[O-])cc2)s1 the results were GDH-TPI counter 11, CCHF vOTU inh 7 and FBA Mtb inh -4.
Screening CCOC(=O)c1[nH]c2cc3c(cc2c1NC(=O)CN1CCN(CCO)CC1)OCO3 returned GDH-TPI counter 46*, CCHF vOTU inh -98, RecA splice inh -4 and FBA Mtb inh 130*.
Screening CC(=O)c1cc2ccc(O)cc2oc1=O returned GDH-TPI counter 10, CCHF vOTU inh -237, RecA splice inh -361 and FBA Mtb inh active.
Screening CCN(C(=O)c1cc2c(=O)n3cccc(C)c3nc2s1)C1CCCCC1 returned GDH-TPI counter 3, CCHF vOTU inh -14, RecA splice inh -5 and FBA Mtb inh 4.
`COc1cc(/C=C/c2sc3ccccc3[n+]2CCCS(=O)(=O)[O-])ccc1O` gave GDH-TPI counter 8, CCHF vOTU inh 19, RecA splice inh 36* and FBA Mtb inh -13.
CCOc1ccc(NCC(=O)N/N=C/C=C/c2ccccc2)cc1 was read as GDH-TPI counter 12, CCHF vOTU inh 17, RecA splice inh 1 and FBA Mtb inh -2.
Screening C[C@H](NC(=O)c1cccc([N+](=O)[O-])c1)C(=O)OCC(=O)c1ccccc1Br returned GDH-TPI counter 11, CCHF vOTU inh 6 and FBA Mtb inh 7.
`Oc1cccc(/C=N/Nc2nn3cnnc3c3ccccc23)c1` gave GDH-TPI counter 25, CCHF vOTU inh 10, RecA splice inh -6 and FBA Mtb inh 2.
Screening Cn1c(=O)c(N=O)c(N)n(Cc2ccccc2)c1=S returned GDH-TPI counter 32*, CCHF vOTU inh 10, RecA splice inh 11 and FBA Mtb inh -1.
Screening O=C(Nc1nc(-c2ccc(S(=O)(=O)N3CCOCC3)cc2)cs1)c1ccccc1 returned GDH-TPI counter 12, CCHF vOTU inh 9, RecA splice inh -3 and FBA Mtb inh 0.
`COc1ccc(CCNC(=O)C2CCCN(S(C)(=O)=O)C2)cc1` (centres undefined) gave GDH-TPI counter -16, CCHF vOTU inh -9, RecA splice inh 2 and FBA Mtb inh 0.
